# From PubChem BioAssay AID488896 (Broad Institute, 2010)
# The whole screen tested about 320,000 compounds, of which about 3,100 (0.97%) were called active. For the sample, actives were picked, then their nearest neighbours and some compounds at random. Values without a mark were called inactive.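 The calls were made as follows: active = mean replicate inhibition of at least 70% and a set share of replicates each scoring 70 or more; inconclusive = meets just one of the two criteria; inactive = fails both criteria.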 Non-standard residues stand in square brackets, D forms with d. Residues, ends and D or L forms follow the SMILES beside them. ξ: configuration not given here. Ac5c = NC1(C(=O)O)CCCC1; ξS = NC(CO)C(=O)O
# Target: Scavenger receptor class B member 1 (Mus musculus) (UniProt Q61009)
# Sequence (Q61009 whole entry, looked up): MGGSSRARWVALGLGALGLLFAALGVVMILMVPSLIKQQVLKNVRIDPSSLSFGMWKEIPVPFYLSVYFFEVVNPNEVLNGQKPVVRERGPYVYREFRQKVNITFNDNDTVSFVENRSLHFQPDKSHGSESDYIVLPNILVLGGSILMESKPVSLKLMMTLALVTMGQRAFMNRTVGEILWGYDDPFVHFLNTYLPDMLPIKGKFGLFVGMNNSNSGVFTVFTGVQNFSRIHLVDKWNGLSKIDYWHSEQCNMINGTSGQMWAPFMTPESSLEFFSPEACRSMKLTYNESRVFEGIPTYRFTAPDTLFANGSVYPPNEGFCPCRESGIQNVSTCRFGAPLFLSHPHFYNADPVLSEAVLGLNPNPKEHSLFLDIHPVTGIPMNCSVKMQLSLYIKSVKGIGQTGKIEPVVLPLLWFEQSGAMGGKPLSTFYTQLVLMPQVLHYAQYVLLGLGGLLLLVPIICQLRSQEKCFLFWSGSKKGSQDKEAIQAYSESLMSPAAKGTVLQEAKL
# Experiment: inhibitors of SR-BI mediated HDL lipid uptake, primary screen, ldlA[mSR-BI] cells, fluorescence, single point (AID 488896);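 also: 0% = median of neutral control wells and 100% = median of positive control wells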
# Settings: ldlA[mSR-BI] CHO cells, DiI-HDL uptake fluorescence, 3 h; at 12.5 µM; stronger effect = higher value
row,SMILES,inhibition
1,CCOC(=O)c1nc(Nc2ccc(C(=O)OC)cc2)c2ccccc2n1,33.7%
2,COc1ccc(-c2nn(-c3ccccc3)cc2C(=O)Nc2nccs2)cc1OC,74.4% (active)
3,O=C(OC12CC3CC(CC(C3)C1)C2)c1ccc(NCc2cc(O)ccc2O)cc1,5.77%
4,CCOc1ccc(NC(=O)CN2CCN(CC(=O)Nc3ccc(OC)cc3)CC2)cc1,77.8% (active)
5,CCOC(=O)C(CO)NC(=O)C1(NC(C)=O)CCCC1 (centres undefined) (Ac-[Ac5c]-[ξS]-OEt),-1.77%
6,COc1ccc(Br)cc1C(=O)Nc1cccc(C)c1C,76.2% (active)
7,Cc1ccc(C2=Nc3c(ccc4ccccc34)C(c3ccncc3)=NN2)cc1,2.19%
8,CN(C)/N=C/c1cc(Cl)cc([N+](=O)[O-])c1O,-14.6%
9,CC(C)Cn1cnc2c(SCc3ccc(Cl)cc3)nc(N)nc21,7.71%
10,COc1cc(OC)cc(-c2nnc(N(C)C(=O)c3ccncc3)s2)c1,45%
11,CCCCC(=O)Nc1nc(C)c(-c2csc(Nc3ccc(Cl)cc3)n2)s1,103% (active)
12,CC(=O)OC1CCC2(C)C(=CCC3C4CC(=O)N(O)C(=O)C4(C)CCC32)C1 (centres undefined),-19%
13,COc1ccc(-c2ccc3c(c2)C2CC3CCN2CCC#N)cc1 (centres undefined),33.2%
14,O=C(Cc1ccc(S(=O)(=O)N2CCOCC2)s1)Nc1ccc(Br)c(C(F)(F)F)c1,-43.4%
15,CCC(=O)Nc1ccccc1N1CCN(S(C)(=O)=O)CC1,-20.6%
16,CCCC(=O)N(CCN1CCOCC1)c1nc2ccc(OCC)cc2s1,40.2%
17,CCCC(=O)N1CCN(c2nnc(-c3ccc(C)cc3)c3ccccc23)CC1,76.8% (active)
18,CCOC(=O)N1CCN(CC(=O)Nc2ccc(F)cc2)CC1,-2.83%
19,CCOc1cc(N2CCOCC2)c(OCC)cc1NC(=O)c1cc(C)nc2ccccc12,20.8%
20,O=[N+]([O-])c1ccc(N=NNc2ccc([N+](=O)[O-])cc2)cc1,-5.77%
21,CC(C)CC(=O)N1CCN(Cc2cccc(Cl)c2)CC1,-7.62%
22,O=C(O)c1ccc(OCC2CCCO2)cc1 (centres undefined),-17.3%
23,O=C(Cc1cc(=O)[nH][nH]1)N/N=C/c1ccccc1[N+](=O)[O-],-19.1%
24,CCNCCC(=O)N1c2ccccc2Sc2ccc(NC(=O)OCC)cc21,-8.72%
25,CCCC(O)(c1ccccc1)C(c1ccccc1)c1ccccn1 (centres undefined),11.7%
26,COc1cc(/C=C/CNC[C@H]2O[C@@H](n3cnc(C(N)=O)n3)[C@H](O)[C@@H]2O)ccc1O,-8.12%
27,COc1ccc(/C=N/NC(=O)CNC(=O)c2ccc(S(=O)(=O)N3CCCC3)cc2)c(OC)c1,84.2% (active)

row,SMILES,inhibition
1,O=C(Nc1ccc(S(=O)(=O)Nc2nccs2)cc1)c1cccc(S(=O)(=O)N2CCOCC2)c1,-0.76%
2,O=C(Nc1ccccc1C(=O)O)c1cc(S(=O)(=O)N2CCCCC2)cs1,-2.98%
3,CCOC(=O)/C(=N\Nc1ccccc1[N+](=O)[O-])c1csc(Nc2ccccc2)n1,106% (active)
4,O=c1oc2ccccc2c(=O)c2ccccc12,-23.4%
5,CC[C@]12c3[nH]c4cc(CCC(=O)N(C)C)ccc4c3CCN1C(=O)[C@@H](CC(=O)NCC13CC4CC(CC(C4)C1)C3)C[C@@H]2C(=O)N1CCN(C(=O)C2CC2)CC1,1.08%
6,O=S(=O)(Nc1ccc2ccccc2c1)N1CCCCC1,1.03%
7,CCCCC(=O)NC(c1ccc(OC)c(OC)c1)c1ccc2cccnc2c1O (centres undefined),3.38%
8,CN1CCC(N(C)C(=O)c2ccc(Cl)c(S(=O)(=O)Nc3ccc(Cl)cc3)c2)CC1,-12%
9,Cc1ccccc1OCC(=O)Nc1ccc(N2CCN(C(=O)C(C)C)CC2)c(Cl)c1,72% (active)
10,CCC(C)C(=O)Nc1ccccc1N1CCN(c2ccc(F)cc2)CC1 (centres undefined),36.3%
11,CCOc1ccc(-n2c(O)c(/C=N/Nc3nc(C)cc(C)n3)c3ccccc3c2=O)cc1,34.2%
12,COc1cc(OC)cc(-c2sc3ccc(OC)cc3c2-c2ccc3cc[nH]c3c2)c1,58.8%
13,COc1ccc2nc(NC(=O)[C@@H]3CCCN3C(=O)c3cccs3)sc2c1,14.9%
14,COc1ccc(Nc2nc(-c3cccnc3)nc3ccccc23)cn1,31.9%
15,CC1CN(Cc2ccco2)C(=S)N(c2ccccc2)C1=O (centres undefined),-33.1%
16,COc1ccc(C(CNC(=O)c2cccc(NS(=O)(=O)c3ccc(C)c(F)c3)c2)N2CCCC2)cc1 (centres undefined),-24.5%
17,COc1cccc(C(=O)Nc2ccc(N3CCN(C(=O)c4ccco4)CC3)cc2)c1,36.3%
18,CCOC(=O)N(Cc1ccccc1)C1CC1,1.61%
19,Cc1cccc(Nc2nc(-c3ccccc3)cs2)n1,52.4%
20,OCC(O)C1OCOC(C(O)CO)C1O (centres undefined),-38.2%
21,Cc1ccc(Cn2c(C)c3cnn(CC(=O)NCCN4CCOCC4)c(=O)c3c2C)cc1,22.1%
22,Cc1ccc(/C=N/NC(=O)C2=NNC(c3ccccc3)(c3ccccc3)C2)c(O)c1,106% (active)
23,O=C(NNC(=O)c1cc(S(=O)(=O)N2CCCCC2)ccc1Cl)c1ccccc1O,108% (active)
24,O=C(CC1Sc2ccccc2NC1=O)NNc1ccc(Cl)c(Cl)c1 (centres undefined),45.6%
25,COc1ccc(NC(=O)c2cc(-c3cc(OC)c(OC)c(OC)c3)nc3ccccc23)c(OC)c1,78.3% (active)
26,CC[C@@H]1Cc2cc(O)ccc2C2=C1c1ccc(O)cc1C[C@H]2CC,76.1% (active)
27,COc1ccc2sc(-c3ccc(N(C)C)cc3)c(C#CCO)c2c1,99.4% (active)
